Laboratory results published in the supplement of paper PMC3334620.
The full ranking holds about 33,000 sequences; the median of “E-score (-0.5 to 0.5)” is about -0.016, and the highest 2% start at about 0.3. This is one part of a sample in which the highest values are shown more often than they occur.

biological target: T1, Yer184c (UniProt P39961); assay: PBM E-score (8-mer binding enrichment) (E-score (-0.5 to 0.5)); higher = stronger / more preferred TF binding; conditions: protein concentration: 100 nM; construct: GST-full length
T1 sequence: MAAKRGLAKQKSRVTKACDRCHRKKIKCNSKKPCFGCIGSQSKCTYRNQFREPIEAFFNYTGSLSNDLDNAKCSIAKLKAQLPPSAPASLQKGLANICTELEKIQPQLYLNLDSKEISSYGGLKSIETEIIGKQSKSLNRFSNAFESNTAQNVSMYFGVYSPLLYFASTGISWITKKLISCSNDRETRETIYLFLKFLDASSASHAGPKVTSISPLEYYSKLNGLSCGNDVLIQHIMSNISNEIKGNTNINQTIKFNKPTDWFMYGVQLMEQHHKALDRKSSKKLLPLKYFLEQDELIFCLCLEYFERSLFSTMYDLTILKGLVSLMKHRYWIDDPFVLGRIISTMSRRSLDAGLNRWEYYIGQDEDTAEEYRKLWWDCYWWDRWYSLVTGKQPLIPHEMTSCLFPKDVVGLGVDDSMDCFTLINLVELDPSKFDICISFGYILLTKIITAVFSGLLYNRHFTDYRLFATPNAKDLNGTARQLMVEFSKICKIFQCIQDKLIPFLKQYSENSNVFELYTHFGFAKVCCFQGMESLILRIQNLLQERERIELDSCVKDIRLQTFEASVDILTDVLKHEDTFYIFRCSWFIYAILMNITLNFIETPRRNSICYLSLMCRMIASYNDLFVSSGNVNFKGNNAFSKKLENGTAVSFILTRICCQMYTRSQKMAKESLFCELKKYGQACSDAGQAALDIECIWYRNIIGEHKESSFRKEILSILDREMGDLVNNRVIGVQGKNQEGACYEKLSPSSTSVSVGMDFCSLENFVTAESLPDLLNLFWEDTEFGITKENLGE
Method: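 Universal 'all 10-mer' protein binding microarrays (Agilent AMADID 015681) probed with GST-tagged S. cerevisiae TFs (full-length or DBD) made by in vitro transcription/translation (PURExpress), about 100-200 nM. Bound TF was detected with fluorescent anti-GST. Each ungapped 8-mer (which stands for itself and its reverse complement) is scored by the PBM enrichment score (E-score), a modified Wilcoxon-Mann-Whitney statistic from -0.5 to +0.5, computed with the Universal PBM Analysis Suite. Scale: above 0.35 generally sequence-specific binding.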

Row | Sequence | PBM E-score
1 | AAGTGATA | -0.118
2 | CCGTGAGG | -0.119
3 | CGTAGAGA | -0.0444
4 | ACAAGCGA | -0.015
5 | CAATTCCG | 0.315
6 | ATCCGACG | 0.155
7 | CGATAAAG | -0.00214
8 | TTACGGAA | 0.355
9 | ATTCGCCA | 0.0246
10 | GCCGAGCA | 0.186
11 | CAAAATGA | 0.0065
12 | GAAAGAGC | -0.0552
13 | TACGAAGA | 0.05
14 | CAGTTGAC | -0.0401
15 | GTTTCGTA | 0.274
16 | ATACCGGA | 0.237
17 | AGTTCCAC | -0.00257
18 | CTCCGGGA | 0.205
19 | CCGAACGA | 0.245
20 | CCACCGGA | 0.346
21 | ATCCGATA | 0.266
22 | AACCAAAA | 0.0925
23 | ATTCGCGA | -0.0163
24 | AACCGAAG | 0.259
25 | CGATCCGC | 0.113
26 | CCTCAGCC | -0.233

Row | Sequence | PBM E-score
27 | CATTCGGG | 0.141
28 | GCCGATAC | 0.13
29 | CCGGGTTA | 0.25
30 | AGCCACTA | -0.112
31 | CCGAACGC | 0.274
32 | GAGCCAAA | -0.115
33 | CAGCTACC | -0.113
34 | GCAACGGA | 0.294
35 | AACCGGAC | 0.212
36 | AGAGTGGC | -0.217
37 | CGGAATCA | 0.306
38 | AATCCGGA | 0.401
39 | AGCGGCCA | -0.161
40 | CGTCGGAA | 0.24
41 | ACGGATAT | 0.339
42 | CATGGCGC | -0.0606
43 | TCGCTGCA | -0.0505
44 | AGCTCGGC | 0.316
45 | GCTTCGTA | -0.148
46 | TATTCGAA | -0.106
47 | AATACCGT | 0.188
48 | CGCCGGAG | 0.222
49 | GTCCCACA | 0.00972
50 | CATAATAA | 0.0808
51 | AAACGCCA | 0.089
52 | TCCACGGA | 0.304

Row | Sequence | PBM E-score
53 | AAATAAAT | 0.34
54 | AGAGCCGG | 0.314
55 | AGAGCCGA | 0.26
56 | AATTTCCA | 0.145
57 | CTGGGTTA | -0.115
58 | AGCTCCAG | -0.151
59 | ACCGAAAG | 0.181
60 | CGGCACTC | 0.124
61 | AAGCCGGA | 0.411
62 | ATAAATTG | 0.254
63 | ATGCCGGG | 0.244
64 | AAATCCGT | 0.181
65 | AGTCTTCA | -0.0522
66 | ACAGCTAA | -0.0181
67 | AAACTAGC | -0.093
68 | CCATAGAC | -0.204
69 | GACAAAAA | 0.333
70 | AAGCTCCT | -0.237
71 | TGGGCTAA | -0.147
72 | ACGTCAAG | -0.124
73 | CTGGCTGC | -0.198
74 | CAGGGGAA | -0.196
75 | AATATCCA | 0.17
76 | ATTTCCGA | 0.359
77 | AGCCGGAT | 0.402
78 | GCGGCGTA | -0.0609

Row | Sequence | PBM E-score
79 | GAGAGCGC | -0.218
80 | CAGATCCG | 0.317
81 | ATTTCGGA | 0.348
82 | TAATCTGA | -0.00734
83 | GTGCACAC | -0.194
84 | AACCGACT | 0.0723
85 | ACACTGCT | -0.244
86 | ATCCGAGA | 0.252
87 | GCCAACCC | -0.059
88 | CGGCGCCA | 0.162
89 | GCGCCCTA | -0.135
90 | AGGTCGAA | -0.0466
91 | CCGGCTTA | 0.33
92 | ACGGAAGC | 0.274
93 | CTTCCGAC | 0.173
94 | AATTCGGG | 0.103
95 | CAAATAGC | 0.0894
96 | AGCCAGTC | -0.153
97 | GAGTTGAC | -0.0176
98 | CCGTCTCG | 0.159
99 | CCGCGGAA | 0.416
100 | CGGGCCCG | 0.351
101 | CCGAACAA | 0.322
102 | AATTTTAC | 0.176
103 | CCGTCAAA | 0.0576
104 | CAAAAGGG | -0.101

Row | Sequence | PBM E-score
105 | GCCAAAAA | 0.234
106 | TCGGTTCA | 0.148
107 | CGGATAAA | 0.417
108 | GCGCCGCA | 0.166
109 | ATTCGGCA | 0.318
110 | AGTATCCC | -0.0953
111 | GAACATTC | 0.102
112 | GCTTCCTA | 0.0691
113 | ATCCGATC | 0.235
114 | AATTTCCG | 0.406
115 | GCCCGAGA | 0.24
116 | TCCCCGGA | 0.224
117 | AAAAATTA | 0.253
118 | CTCGGAAA | 0.289
119 | AATAATAC | 0.232
120 | GTCCGGAA | 0.429
121 | TCGGTAAA | 0.296
122 | CCCGAATA | 0.196
123 | GCCGGCGC | 0.406
124 | CGGGACCA | -0.098
125 | CGGCTTAG | 0.213
126 | CGGGAAAC | 0.286
127 | AGCATATG | -0.242
128 | CCGGCTGC | 0.331
129 | CGTGCGCC | 0.0367
130 | ACTAGGAA | -0.177

Row | Sequence | PBM E-score
131 | ATCGGAAT | 0.379
132 | CGATGTGC | -0.101
133 | CGGCGCAC | 0.216
134 | CTCGGCAC | 0.31
135 | AAGCCACC | -0.342
136 | ATCCTTGC | -0.0624
137 | ACATCCGT | 0.167
138 | AACCGGGC | 0.187
139 | AAGAGGAA | 0.23
140 | ATGAAGCA | -0.0497
141 | ATTTCTCA | 0.099
142 | AATTCCGT | 0.328
143 | AGCGCCCG | 0.113
144 | CTCCGAGA | 0.247
145 | GTTTAAAC | 0.32
146 | ACGCCGTG | 0.0103
147 | AGGGCAAC | -0.00172
148 | CCGGAACG | 0.329
149 | AAATATAC | 0.0721
150 | AGGAACAC | 0.161
151 | GCAGTACA | -0.0532
152 | GATATATC | 0.266
153 | AACAACGG | 0.175
154 | GCACCGGA | 0.33
155 | AGAGAACG | 0.0412
156 | CCGGATTA | 0.352

Row | Sequence | PBM E-score
157 | CACAATCA | 0.00768
158 | AGACGGAT | 0.195
159 | ACGCCGGG | 0.21
160 | AATGGCCC | -0.247
161 | ACGGAACG | 0.212
162 | ACTAACTC | -0.00452
163 | GTCGGGAA | 0.0333
164 | CGCGGGAA | 0.311
165 | CCGGTTAA | 0.297
166 | ATCCGAAG | 0.302
167 | ACCACAAG | -0.0787
168 | TCGGTAGA | 0.307
169 | CCGGCTCG | 0.339
170 | AAGTTCCG | 0.307
171 | CGCTGCAA | 0.0112
172 | CATCCGTC | -0.0104
173 | CGAACCGC | 0.189
174 | GGGTCCGA | 0.113
175 | CCCGGAAC | 0.298
176 | GTTAGAGA | -0.0529
